High-throughput results: PubChem BioAssay, National Center for Advancing Translational Sciences (NCATS)
Pf growth 48h = inhibits P. falciparum growth in the first generation, 48 h; P. falciparum luciferase growth in erythrocytes, 48 h; Potency, µM (doses to about 28.7 µM), most hits filed as inhibitors; 5.9% of 310,000 active; active = well fitted inhibition curve with a large enough effect; inconclusive = small, poorly fitted or top-dose-only effect, or another doubt; inactive = no such curve, though single readings can be large or run the other way
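Here the parasites carry a stable luciferase gene and grow inside erythrocytes in Albumax-based RPMI medium with compound for one erythrocytic cycle. Activity is scored as loss of luminescent signal.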
Pf growth 96h = inhibits malaria parasite growth, 96 h | 6.9% of 320,000 active | AID 504834 | Potency, µM (titrated, usually from 28.7 µM), hits mostly inhibitors | P. falciparum luciferase reporter growth, 96 h; active = well fitted inhibition curve with a large enough effect; inconclusive = small, poorly fitted or top-dose-only effect, or another doubt; inactive = no such curve, though single readings can be large or run the other way
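Two-generation exposure (96 h) targets delayed-death phenotype. Reporter parasites carrying integrated firefly luciferase, in red cells at 2% hematocrit and 0.05% parasitemia final, kept at 37 C, 5% CO2; luminescence loss indicates inhibition.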
SARS PLP yeast = blocks SARS-CoV papain-like protease in a yeast assay. 0.19% of 330,000 active. AID 485353. Potency, µM (top dose mostly 32.9 µM), most hits filed as activators. S. cerevisiae expressing SARS-CoV PLpro, growth rescue; note: nearly all actives have a fitted effect of over 55% in size
NS1 function inh = blocks influenza NS1 protein function; Potency, µM (series often up to 46.1 µM); 0.4% of 270,000 active; note: actives are rising curves; nearly all actives have a fitted effect of over 50% in size
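Recovery from NS1-induced slow growth read by OD600 in budding yeast switched to galactose assay medium (pH 6.0, -URA) at 1:100 dilution. Compound 23 nl per well; the matching strain lacking NS1 serves as control.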
A number is an active result; - = inactive; ? = inconclusive; . = not tested or not shown. Shown are actives, neighbours in structure and some others; about 10% of the full set was active somewhere. Unless noted, calls come from the whole dose curve.

SMILES	Pf growth 48h	Pf growth 96h	SARS PLP yeast	NS1 function inh
COCCN1CCN(Cc2nc(C3(c4ccc(C)cc4)CCCC3)no2)CC1	-	10µM	-	-
Cc1cccc(NC(=O)c2ccc([N+](=O)[O-])cc2Cl)n1	-	?	-	-
CN(C)S(=O)(=O)c1cccc2c1C(=O)c1ccccc1C2=O	12µM	10µM	-	-
COc1cccc(-n2c(CN3CCOCC3)nc3ccc([N+](=O)[O-])cc3c2=O)c1	?	-	-	-
COc1ccc(-n2c(O)c(/C=N/NS(=O)(=O)c3ccc(C)c([N+](=O)[O-])c3)c3ccccc3c2=O)cc1OC	?	12µM	-	-
COc1ccc(C(CNC(=O)c2cc3ccccc3cc2O)N2CCOCC2)cc1 (stereo unspecified)	9.3µM	10µM	-	.
CCN(CC)C(=O)Oc1cc2c(-c3cc4cccc(OC)c4o3)cc(=O)oc2cc1C	10µM	10µM	?	-
CN1CCN(c2c(/C=N/O)c3ccccc3n2C)CC1	-	-	-	-
COc1ccc(CC(=O)NCC2CCCN(Cc3ccc(OC(F)(F)F)cc3)C2)cc1 (stereo unspecified)	9.3µM	?	-	-
CC(C)c1ccc(Nc2c([N+](=O)[O-])c(=O)n(C)c3ccccc23)cc1	?	?	-	-
CC(=NNC(=O)CSc1nc2ccccc2o1)c1ccco1	.	.	-	.
Cc1ccc2c(Cl)cc(Cl)c(OCC(=O)Nc3cc(S(=O)(=O)N(C)C)ccc3C)c2n1	?	12µM	-	?
N#Cc1c(N2C(=O)Nc3ccccc3N2O)sc2c1CCCCCC2	-	9.3µM	-	-
NS(=O)(=O)c1ccc(CCNC(=O)CCNS(=O)(=O)c2ccccc2C(F)(F)F)cc1	?	-	-	.
O=c1c2cc([N+](=O)[O-])ccc2nc(CN2CCN(c3ccccn3)CC2)n1-c1ccccc1F	-	13µM	-	-
O=C(COc1ccc(Cl)cc1Br)N1CCN(c2ccccc2)CC1	-	3.7µM	?	-
Cc1cccc(NC(=O)c2ccc([N+](=O)[O-])s2)n1	?	8.3µM	-	-
Cc1ccc(CN(C(=O)COc2cccc(C)c2C)C2CCS(=O)(=O)C2)o1 (stereo unspecified)	-	-	-	-
Cc1ccc(/C=N/NC(=O)COc2ccc(Cl)c(C)c2)o1	-	-	-	-
COc1ccc2cc(CCNC(=O)c3ccc4c(c3)OCO4)c(=O)[nH]c2c1	?	10µM	-	-
COc1ccc(CCN2CCC(Nc3nc4ccccc4n3Cc3ccc(F)cc3)CC2)cc1	0.52µM	0.74µM	-	-
COC(=O)C(NS(=O)(=O)c1cccc(S(=O)(=O)NC(C(=O)OC)c2ccccc2)c1)c1ccccc1 (stereo unspecified)	-	?	-	-
COc1ccc(C(CNC(=O)c2cc3c(s2)CCC(C)C3)N2CCOCC2)cc1 (stereo unspecified)	12µM	?	-	.
CN(C)CCCN1CCC2(CCC(C(C)(C)C)CC2)CC1	.	.	.	-
CC1=C(C(=O)Nc2ccccc2)C(c2ccncc2)n2nnnc2N1 (stereo unspecified)	-	0.93µM	-	-
SMILES	Pf growth 48h	Pf growth 96h	SARS PLP yeast	NS1 function inh
Cc1ccc(-c2c(C(=O)N3CCOCC3)oc(=O)c3ccccc23)cc1	.	?	-	-
CCN1CCN(C(=O)CCCn2c(C)c3cnn(-c4ccccc4)c(=O)c3c2C)CC1	.	2.6µM	-	-
Cc1cccc(C)c1NC(=O)COC(=O)/C=C/c1ccc(S(=O)(=O)N2CCOCC2)cc1	.	.	-	.
COC(=O)[C@]1(C)N[C@H](CN(C)C(=O)COc2ccccc2)[C@@H]2C(=O)N(C)C(=O)[C@@H]21	.	.	-	.
Nc1ccc2c(c1)Nc1ccccc1CC2	-	-	-	-
Cc1ccccc1CN1CCNC1=O	9.3µM	-	-	?
COC(=O)[C@H](Cc1ccccc1)N(C)S(=O)(=O)c1cccc(S(=O)(=O)N(C)[C@@H](Cc2ccccc2)C(=O)OC)c1	-	10µM	-	-
COc1cc(/C=N/NS(=O)(=O)c2ccc(C)c([N+](=O)[O-])c2)cc([N+](=O)[O-])c1O	-	?	-	-
CC(C(=O)Nc1ccc(C#N)cc1)N1CCN(C(=O)C2CC2)CC1 (stereo unspecified)	-	-	-	.
C=CCSc1nnc(-c2cc(C(C)(C)C)nn2Cc2ccc(F)cc2)n1C	13µM	9.3µM	-	-
COc1ccc2cc(CCNC(=O)c3ccc(S(=O)(=O)N4CCCC4)cc3)c(=O)[nH]c2c1	13µM	5.9µM	-	-
O=C(NCCN1CCOCC1)c1cc(-c2ccccc2Cl)nc2ccccc12	-	9.3µM	-	-
O=C(OCC(=O)N1CCN(c2ccccc2)CC1)c1ccc2ncsc2c1	.	12µM	-	-
CCOc1ccc(NS(=O)(=O)c2cc(C(=O)N3CCN(c4ccccc4O)CC3)ccc2Cl)cc1	?	?	-	.
Cc1ccc(C)c(NC(=O)CCN2C(=O)[C@@H]3Cc4ccccc4CN3C2=O)c1	-	-	-	-
O=C(CSc1nc2ccccc2[nH]1)c1c[nH]c2ccccc12	-	-	-	-
COc1ccc(Cl)cc1NC(=O)C(C)N1CCN(c2ccccn2)CC1 (stereo unspecified)	-	-	-	-
